# Measured values as given in PubChem BioAssay AID1159580 (chemical genetic matrix, 2015).
# Screen size: about 5,500 compounds; about 2,000 (36%) were called active. Not shown: some 18% with an inconclusive outcome. Some of the results follow. A number with no mark means an inactive call. Cut-off read from the data, not from the text of the source: active = normalized growth mostly below about 0.91 (no sharp cut-off); inconclusive = no clear call, values can overlap the other calls; inactive = mostly above about 0.92.
# Assay: chemical genetic growth profiling, strain panel (AID 1159580);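 note: tested at 20 µM; growth read once vehicle control cultures reached saturation at 30 °C; 1 = growth at the plate median or of vehicle wells; lower values mean less growth of the strain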
# Conditions: growth OD
smiles,measurement,setting,value
C[C@@H]1CC[C@@]23CCC4(C)[C@@](C=CC5[C@@]6(C)CC[C@H](O)C(C)(C)C6CC[C@]54C)(OC2=O)C3[C@H]1C (stereo partly drawn),normalized growth,"S. cerevisiae deletion strains, locus YJR043C, strain POL32, hits give low values",1
same,normalized growth,"S. cerevisiae deletion strains, locus YJR066W, strain TOR1, hits give low values",0.991
same,normalized growth,"S. cerevisiae deletion strains, locus YJR075W, strain HOC1, hits give low values",1.02
same,normalized growth,"S. cerevisiae deletion strains, locus YKL009W, strain mrt4, hits give low values",1.26 [resistant] (active)
same,normalized growth,"S. cerevisiae deletion strains, locus YKL085W, strain MDH1 (second series), hits give low values",1
same,normalized growth,"S. cerevisiae deletion strains, locus YKL085W, strain MDH1, hits give low values",1
same,normalized growth,"S. cerevisiae deletion strains, locus YKL160W, strain elf1, hits give low values",1.01
same,normalized growth,"S. cerevisiae deletion strains, locus YKL190W, strain CNB1, hits give low values",1.01
same,normalized growth,"S. cerevisiae deletion strains, locus YKR001C, strain vps1, hits give low values",1.06
same,normalized growth,"S. cerevisiae deletion strains, locus YKR026C, strain gcn3, hits give low values",1.01
same,normalized growth,"S. cerevisiae deletion strains, locus YKR091W, strain srl3, hits give low values",1
same,normalized growth,"S. cerevisiae deletion strains, locus YLL001W, strain dnm1, hits give low values",1.02
same,normalized growth,"S. cerevisiae deletion strains, locus YLL026W, hits give low values",1
same,normalized growth,"S. cerevisiae deletion strains, locus YLL041C, strain sdh2, hits give low values",1
same,normalized growth,"S. cerevisiae deletion strains, locus YLR027C, strain aat2, hits give low values",1
same,normalized growth,"S. cerevisiae deletion strains, locus YLR039C, strain RIC1, hits give low values",1.09
same,normalized growth,"S. cerevisiae deletion strains, locus YLR058C, strain SHM2, hits give low values",1.02
same,normalized growth,"S. cerevisiae deletion strains, locus YLR102C, strain apc9, hits give low values",1.03
same,normalized growth,"S. cerevisiae deletion strains, locus YLR113W, strain HOG1, hits give low values",1.02
same,normalized growth,"S. cerevisiae deletion strains, locus YLR221C, strain rsa3, hits give low values",0.998
same,normalized growth,"S. cerevisiae deletion strains, locus YLR258W, strain gsy2, hits give low values",0.996
same,normalized growth,"S. cerevisiae deletion strains, locus YLR262C, strain YPT6 (second series), hits give low values",1.02
same,normalized growth,"S. cerevisiae deletion strains, locus YLR262C, strain YPT6, hits give low values",1.09
same,normalized growth,"S. cerevisiae deletion strains, locus YLR268W, strain sec22, hits give low values",1.03
same,normalized growth,"S. cerevisiae deletion strains, locus YLR320W, strain mms22, hits give low values",1.01
same,normalized growth,"S. cerevisiae deletion strains, locus YLR330W, strain CHS5, hits give low values",1.03
same,normalized growth,"S. cerevisiae deletion strains, locus YLR342W, strain FKS1 (second series), hits give low values",1.02
same,normalized growth,"S. cerevisiae deletion strains, locus YLR342W, strain FKS1, hits give low values",1.01
same,normalized growth,"S. cerevisiae deletion strains, locus YLR357W, strain rsc2, hits give low values",1.07
same,normalized growth,"S. cerevisiae deletion strains, locus YLR370C, strain arc18, hits give low values",1.01
same,normalized growth,"S. cerevisiae deletion strains, locus YLR371W, strain rom2, hits give low values",1.29 [resistant] (active)
same,normalized growth,"S. cerevisiae deletion strains, locus YLR384C, strain iki3, hits give low values",0.981
same,normalized growth,"S. cerevisiae deletion strains, locus YLR418C, strain cdc73, hits give low values",1.07
same,normalized growth,"S. cerevisiae deletion strains, locus YML016C, strain PPZ1, hits give low values",1.01
same,normalized growth,"S. cerevisiae deletion strains, locus YML032C, strain rad52, hits give low values",1.02
same,normalized growth,"S. cerevisiae deletion strains, locus YML120C, strain ndi1, hits give low values",1
same,normalized growth,"S. cerevisiae deletion strains, locus YML124C, strain tub3, hits give low values",1
same,normalized growth,"S. cerevisiae deletion strains, locus YMR058W, strain fet3, hits give low values",1
same,normalized growth,"S. cerevisiae deletion strains, locus YMR078C, strain ctf18, hits give low values",0.991
same,normalized growth,"S. cerevisiae deletion strains, locus YMR125W, strain sto1, hits give low values",1.01
same,normalized growth,"S. cerevisiae deletion strains, locus YMR129W, hits give low values",0.997
same,normalized growth,"S. cerevisiae deletion strains, locus YMR205C, strain PFK2, hits give low values",1.02
same,normalized growth,"S. cerevisiae deletion strains, locus YMR223W, strain ubp8, hits give low values",1.08
same,normalized growth,"S. cerevisiae deletion strains, locus YMR231W, strain pep5, hits give low values",0.98
same,normalized growth,"S. cerevisiae deletion strains, locus YMR307W, strain GAS1, hits give low values",1.13
same,normalized growth,"S. cerevisiae deletion strains, locus YNL067W, strain RPL9B, hits give low values",1.01
same,normalized growth,"S. cerevisiae deletion strains, locus YNL071W, strain lat1, hits give low values",1.01
same,normalized growth,"S. cerevisiae deletion strains, locus YNL183C, strain NPR1, hits give low values",0.998
same,normalized growth,"S. cerevisiae deletion strains, locus YNL209W, strain ssb2, hits give low values",1.01
same,normalized growth,"S. cerevisiae deletion strains, locus YNL233W, strain BNI4, hits give low values",1.05
same,normalized growth,"S. cerevisiae deletion strains, locus YNL248C, strain rpa49, hits give low values",1.01
same,normalized growth,"S. cerevisiae deletion strains, locus YNL250W, strain rad50, hits give low values",1
same,normalized growth,"S. cerevisiae deletion strains, locus YNL271C, strain bni1, hits give low values",0.994
same,normalized growth,"S. cerevisiae deletion strains, locus YNL298W, strain CLA4, hits give low values",1
same,normalized growth,"S. cerevisiae deletion strains, locus YNL307C, strain MCK1, hits give low values",1
same,normalized growth,"S. cerevisiae deletion strains, locus YNL322C, strain KRE1 (second series), hits give low values",0.998
same,normalized growth,"S. cerevisiae deletion strains, locus YNR049C, strain mso1, hits give low values",1.01
same,normalized growth,"S. cerevisiae deletion strains, locus YNR052C, strain pop2, hits give low values",1.02
same,normalized growth,"S. cerevisiae deletion strains, locus YOL006C, strain TOP1, hits give low values",1.08
same,normalized growth,"S. cerevisiae deletion strains, locus YOL012C, strain htz1",2.58 [resistant] (active)
same,normalized growth,"S. cerevisiae deletion strains, locus YOL147C, strain pex11, hits give low values",1.01
same,normalized growth,"S. cerevisiae deletion strains, locus YOR001W, strain rrp6, hits give low values",1
same,normalized growth,"S. cerevisiae deletion strains, locus YOR061W, strain CKA2, hits give low values",1.01
same,normalized growth,"S. cerevisiae deletion strains, locus YOR069W, strain VPS5, hits give low values",1.01
same,normalized growth,"S. cerevisiae deletion strains, locus YOR070C, strain gyp1, hits give low values",1.03
same,normalized growth,"S. cerevisiae deletion strains, locus YOR080W, strain dia2, hits give low values",1.09
same,normalized growth,"S. cerevisiae deletion strains, locus YOR083W, strain WHI5, hits give low values",1.01
same,normalized growth,"S. cerevisiae deletion strains, locus YOR106W, strain vam3, hits give low values",1.02
same,normalized growth,"S. cerevisiae deletion strains, locus YOR136W, strain idh2, hits give low values",1.06
same,normalized growth,"S. cerevisiae deletion strains, locus YOR144C, strain elg1, hits give low values",0.997
same,normalized growth,"S. cerevisiae deletion strains, locus YOR184W, strain ser1, hits give low values",1.05
same,normalized growth,"S. cerevisiae deletion strains, locus YOR231W, strain MKK1, hits give low values",1.02
same,normalized growth,"S. cerevisiae deletion strains, locus YOR265W, strain rbl2, hits give low values",1.01
same,normalized growth,"S. cerevisiae deletion strains, locus YOR270C, strain vph1, hits give low values",1.05
same,normalized growth,"S. cerevisiae deletion strains, locus YOR290C, strain snf2, hits give low values",1
same,normalized growth,"S. cerevisiae deletion strains, locus YOR316C, strain cot1, hits give low values",1.03
same,normalized growth,"S. cerevisiae deletion strains, locus YPL051W, strain arl3, hits give low values",1.02
same,normalized growth,"S. cerevisiae deletion strains, locus YPL055C, strain LGE1, hits give low values",1.06
same,normalized growth,"S. cerevisiae deletion strains, locus YPL078C, strain atp4, hits give low values",1.02
same,normalized growth,"S. cerevisiae deletion strains, locus YPL106C, strain sse1, hits give low values",1.03
same,normalized growth,"S. cerevisiae deletion strains, locus YPL240C, strain hsp82, hits give low values",1
same,normalized growth,"S. cerevisiae deletion strains, locus YPL256C, strain CLN2, hits give low values",1.06
same,normalized growth,"S. cerevisiae deletion strains, locus YPR119W, strain clb2, hits give low values",0.986
same,normalized growth,"S. cerevisiae deletion strains, locus YPR141C, strain kar3, hits give low values",1
same,normalized growth,"S. cerevisiae deletion strains, locus YPR163C, strain tif3, hits give low values",1
same,normalized growth,"S. cerevisiae deletion strains, locus YPR167C, strain met16, hits give low values",1.05
same,normalized growth,"S. cerevisiae deletion strains, strain wtn01, hits give low values",1
same,normalized growth,"S. cerevisiae strains, strain wild type, hits give low values",1.02
